Pf Dd2 growth: inhibitors of Plasmodium falciparum Dd2 growth | actives 4.3% (n = 120,000) | P. falciparum Dd2 growth, SYBR Green, 72 h | Potency, µM (top dose mostly 28.9 µM), inactives show at the highest dose activity, negative = inhibition, hits mostly inhibitors | AID 1347417; active = well fitted inhibition curve with a large enough effect;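 note: plate controls were DMSO vehicle for no effect and reference drug for full effect; nearly all actives have a fitted effect of over 65% in size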
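Readout: SYBR Green fluorescence, 485 nm excitation, 535 nm emission, after ~16 h lysis at 37C. Before that, Dd2-infected red cells (2.5% hematocrit) grew 72 h with compound, 29 uM top final concentration.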
* marks the source's active call; other numbers are inactive results; [ ] = dose if it differs, or a comment. Only a selection was taken, and hits are over-represented in it overall. Potency is the fitted concentration of half-maximal effect.

c1ccc2sc([C@H]3CCN(CC4CCCCC4)C3)nc2c1 was read as Pf Dd2 growth 10µM*.
`O=C(CN1C(=O)C(c2ccccc2)=NC12CCCC2)Nc1ccc(C(F)(F)F)cc1` gave Pf Dd2 growth -6.3%.
`CC(NC(=O)CCc1conc1-c1ccccc1)c1ccc(F)cc1` (stereo not drawn) gave Pf Dd2 growth inactive.
`CO[C@H]1C(=O)N(C(C)C)[C@H]1C1CCN(Cc2cccc(F)c2)CC1` gave Pf Dd2 growth -24.7%.
For O=C(c1cccnc1)N1CCCC(Cc2nc(C3CCOCC3)no2)C1 (stereo not drawn) the results were Pf Dd2 growth 29.6%.
COc1cccc(S(=O)(=O)N2CCC(n3cnnc3C(C)C)CC2)c1 was read as Pf Dd2 growth 13.7%.
`CC(C)CNC(=O)N1CCCCCC1CN1CCOCC1` (stereo not drawn) gave Pf Dd2 growth -14.2%.
Screening CCCc1nnc(NC(=O)C2c3ccccc3C(=O)N(CCOC)C23CCCCC3)s1 (stereo not drawn) returned Pf Dd2 growth 10µM*.
Screening Cc1cc(C(=O)N2CCc3c(nc(-c4ccc(F)cc4)[nH]c3=O)C2)nn1C returned Pf Dd2 growth -7.7%.
`Cc1ccc(NC(=O)Cn2c(-c3ccc(F)cc3)nc(C)c(CCO)c2=O)cc1` gave Pf Dd2 growth -4.9%.
Screening Cc1cc(Cl)ccc1-c1ccc(C=O)cc1 returned Pf Dd2 growth 10.7%[44.1 µM].
`COc1ccc(C2CC(=O)c3c([nH]c(C(=O)OC4CCCCCC4)c3C)C2)cc1OC` (stereo not drawn) gave Pf Dd2 growth 10µM*.
`CCOC(=O)c1cnc2c(ccc3ccccc32)c1Nc1ccc(C(C)=O)cc1` gave Pf Dd2 growth 5.01µM*.
N#Cc1ccc(CN2CCCC(c3nc(-c4cccnc4)no3)CCNC(=O)CC2)cc1 (stereo not drawn) was read as Pf Dd2 growth 3.98µM*.
Screening CCN1C(=O)C2CC3(CCN(Cc4ccc(C)s4)CC3)CN2C1=O (stereo not drawn) returned Pf Dd2 growth -6.3%.
Cc1nn(-c2ccc(C(C)(C)C)cc2)c(C)c1[C@@H]1C=C[C@@H](NC(=O)NC(C)C)C1 was read as Pf Dd2 growth 10µM*.
For CCOC(=O)C1(Cc2ccc(F)cc2)CCCN(C(=O)c2ccc(C)s2)C1 (stereo not drawn) the results were Pf Dd2 growth -8.1%.
O=C(C1CCC1)N1CC(Oc2ccccc2-c2nc(-c3cnccn3)no2)C1 was read as Pf Dd2 growth 10µM*.
FC(F)(F)Oc1ccc(CNC2(Cc3cc(CN4CCOCC4)on3)COC2)cc1 was read as Pf Dd2 growth 23.9%[44.1 µM].
Cn1c(Cn2cccn2)nnc1C1CCCN(C(=O)CCn2cnnn2)C1 (stereo not drawn) was read as Pf Dd2 growth -0.5%.
Screening CCc1ccc(N(CC)C(=O)c2sc3nc4n(c(=O)c3c2C)CCCC4)cc1 returned Pf Dd2 growth 11.2µM*.
`NC1(Cc2cc(CN3CCN(c4ccccc4)CC3)on2)COC1` gave Pf Dd2 growth 21.0%[44.1 µM].
COC[C@@H]1CN(C(=O)CC(C)C)C[C@H]1c1nc(C)no1 was read as Pf Dd2 growth 42.9%.
O=C1NC(=NC2CCCC2)C2(CCCN(Cc3ccccc3)C2)N1c1cc(F)cc(F)c1 (stereo not drawn) was read as Pf Dd2 growth -21.7%.
Screening CCOc1ccc(C(=O)N2CC(=O)Nc3ccc(F)cc3C2c2ccc(F)cc2)cc1 (stereo not drawn) returned Pf Dd2 growth 8.8%.
Screening Cc1ccsc1[C@@H]1CCN(C(=O)c2ccccc2-c2ncc[nH]2)C[C@H]1O returned Pf Dd2 growth -14.2%.
Screening O=c1[nH]ccn1C1CCN([S+](=O)([O-])c2cccs2)CC1 returned Pf Dd2 growth 23.9%[44.1 µM].
`CCCOc1ccc(-c2nn(-c3ccccc3)cc2C2NC(=O)NC(C)=C2C(=O)OC)cc1` (stereo not drawn) gave Pf Dd2 growth 10µM*.
`Cc1ncoc1C(=O)NCc1cc(Cl)cc2c(C)c(-c3ccccc3)[nH]c12` gave Pf Dd2 growth -12.8%.
Screening CC(=O)NC1(C)CCCN(Cc2cc(Br)cs2)C1 (stereo not drawn) returned Pf Dd2 growth inactive.
Cc1nn(-c2ccc(C(C)(C)C)cc2)c(C)c1[C@@H]1C=C[C@@H](NC(=O)CCC(=O)O)C1 was read as Pf Dd2 growth -18.5%[44.1 µM].
`Cc1cc(=O)n(CC(=O)Nc2ccc(F)cc2)c(N2CCC(C)CC2)n1` gave Pf Dd2 growth -15.9%.
Cc1cccc2oc(CNC(=O)C(c3cccnc3)N3CCOCC3)nc12 (stereo not drawn) was read as Pf Dd2 growth 9.1%.
COCCN1Cc2[nH]nc(-c3ccc(OC)c(OC)c3)c2CC1=O was read as Pf Dd2 growth inactive.
Screening COCCOc1cc(=O)n2c(c1C(=O)NCc1ccc(C)cc1)CCOCC2 returned Pf Dd2 growth -13.7%.
CC(=O)N1CC2(Cc3ccccc31)CN(C(=O)c1ccc(C(F)(F)F)cc1)C2 was read as Pf Dd2 growth -27.7%.
Cc1cc(C)n(-c2nc3ccccc3nc2Nc2ccc(Cl)cc2Cl)n1 was read as Pf Dd2 growth 42.7%.
Screening COC(=O)C1=C(C)N=C2SC=C(CC(=O)Nc3ccc(F)cc3)N2C1c1ccc(OC)cc1OC (stereo not drawn) returned Pf Dd2 growth -2.3%.
C[S+](=O)([O-])N1CCCC2(C1)C(=NC1CCCC1)NC(=O)N2c1cc(F)cc(F)c1 (stereo not drawn) was read as Pf Dd2 growth inactive.
For CC(C)N1C(=O)C2(CCCC2)C1C(=O)NCc1ccc(N2CCOCC2)cc1 (stereo not drawn) the results were Pf Dd2 growth 5.5%.
`CC1=C[C@@H](CNC(=O)C2CCCCC2)[C@H](C(C)C)C[C@H]1CC(=O)N1CCN(c2ccccn2)CC1` gave Pf Dd2 growth 10µM*.
CCCC(=O)N1Cc2ccccc2CC2(CCCCN2CC)C1 (stereo not drawn) was read as Pf Dd2 growth 10µM*.
For CO[C@H]1C(=O)N(C(C)C)[C@H]1C1CCN(C(=O)c2cccc(C#N)c2)CC1 the results were Pf Dd2 growth 13.4%.
CC(C)NC(=O)c1ccc(-n2c(-c3ccccc3)cc3c2CCCCC3)cc1 was read as Pf Dd2 growth -19.8%.
Screening COc1cccc(-n2c(SCC(=O)c3ccccc3)nc3c([nH]c4ccccc43)c2=O)c1 returned Pf Dd2 growth 7.6%.
Screening CCOC(=O)c1c(NC(=O)/C=C/c2ccc(OC)c(OC)c2)sc(C(C)=O)c1C returned Pf Dd2 growth 39.8%.
Screening COc1ccc(-c2nc(C(C)C)nc3c2CN([S+](=O)([O-])c2cccc(C(F)(F)F)c2)CC3)cc1 returned Pf Dd2 growth inactive.
`Cc1csc(NC(=O)c2ccc3c(c2)OCC(=O)N(Cc2cnn(C)c2)C3)n1` gave Pf Dd2 growth inactive.
O=C(NCc1ccc(F)cc1)c1ccc(CN2C(=O)NC3(CCOCC3)C2=O)cc1 was read as Pf Dd2 growth 42.6%.
`Cc1ccc(S(=O)(=O)N2CCC(n3cnnc3C)CC2)cc1Cl` gave Pf Dd2 growth -16.5%.
Cn1cccc1CN1CCC2(C1)C(=NC1CCCC1)NC(=O)N2c1cc(F)cc(F)c1 (stereo not drawn) was read as Pf Dd2 growth 8.91µM*.
CC(=O)Nc1ccc(C(=O)N2CCN(c3ccc(C=O)cc3)C(=O)C2)cc1 was read as Pf Dd2 growth 12.5%.
`CCOc1ccc(S(=O)(=O)c2c(C(=O)c3ccc(CC)cc3)cnc3ccc(C)cc23)cc1` gave Pf Dd2 growth inactive.
`NS(=O)(=O)c1ccc(C(=O)N2CCCC(c3ccn[nH]3)C2)cc1` (stereo not drawn) gave Pf Dd2 growth -9.8%.

From PubChem BioAssay
